Data taken from PMC4336329 (PLoS ONE, 2015).
In all, about 310,000 compounds went through this assay and about 14,000 (4.5%) showed an effect of 50% or more. The effect is printed as a negative number. This excerpt belongs to a sample that is enriched for strong results.

molecular target: human ether-à-go-go-related gene (hERG) potassium channel (human, UniProt Q12809); test: primary screen, population patch clamp on CHO cells stably expressing hERG; higher = less effect of the substance
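Note: peak tail current of the secondary pulse compared with the same well before compound.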

human ether-à-go-go-related gene (hERG) potassium channel, sequence (Q12809 whole entry, looked up): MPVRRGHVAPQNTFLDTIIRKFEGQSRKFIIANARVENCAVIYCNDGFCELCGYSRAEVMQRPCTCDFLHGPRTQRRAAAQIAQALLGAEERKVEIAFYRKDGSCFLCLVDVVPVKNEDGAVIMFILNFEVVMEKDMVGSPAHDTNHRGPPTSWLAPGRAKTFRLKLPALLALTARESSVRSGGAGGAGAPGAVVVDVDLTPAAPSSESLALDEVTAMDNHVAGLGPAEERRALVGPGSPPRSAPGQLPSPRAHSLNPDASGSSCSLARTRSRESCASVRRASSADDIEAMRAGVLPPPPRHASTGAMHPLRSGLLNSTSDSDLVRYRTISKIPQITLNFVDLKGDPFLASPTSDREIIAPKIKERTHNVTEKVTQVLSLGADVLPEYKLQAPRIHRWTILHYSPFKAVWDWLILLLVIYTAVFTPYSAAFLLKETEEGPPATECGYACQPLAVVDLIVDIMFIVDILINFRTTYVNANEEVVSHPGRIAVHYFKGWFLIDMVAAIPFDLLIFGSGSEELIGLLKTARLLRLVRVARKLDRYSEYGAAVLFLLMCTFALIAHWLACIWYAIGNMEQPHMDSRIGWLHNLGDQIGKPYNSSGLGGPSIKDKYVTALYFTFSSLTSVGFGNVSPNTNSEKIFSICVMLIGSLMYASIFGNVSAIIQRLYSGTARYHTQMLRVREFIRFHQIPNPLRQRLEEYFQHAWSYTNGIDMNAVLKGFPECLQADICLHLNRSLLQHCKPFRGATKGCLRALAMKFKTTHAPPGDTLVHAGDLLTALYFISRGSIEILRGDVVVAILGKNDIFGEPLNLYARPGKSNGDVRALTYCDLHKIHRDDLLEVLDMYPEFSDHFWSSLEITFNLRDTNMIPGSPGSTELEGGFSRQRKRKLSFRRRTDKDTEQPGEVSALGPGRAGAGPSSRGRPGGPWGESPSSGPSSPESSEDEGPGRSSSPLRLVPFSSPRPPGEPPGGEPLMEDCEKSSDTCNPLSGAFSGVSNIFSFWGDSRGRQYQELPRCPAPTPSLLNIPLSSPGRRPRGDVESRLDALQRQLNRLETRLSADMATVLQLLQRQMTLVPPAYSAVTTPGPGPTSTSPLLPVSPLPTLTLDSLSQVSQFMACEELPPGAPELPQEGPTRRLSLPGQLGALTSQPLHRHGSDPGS

Going from `COc1cc(C)c(/C=C(\C#N)C(=O)Nc2ccc(C)cc2)cc1C(C)C` to `COc1ccc(CC(=O)Nc2ccc(C#N)c(Cl)c2)cc1S(=O)(=O)N1CCOCC1`, the “hERG current change (%, negative = inhibition) at 10uM” value falls from 11.1% to -68.1%.

Compared with `COCCN(C(=O)COC(=O)c1sccc1C)c1c(N)n(Cc2ccccc2)c(=O)[nH]c1=O`, `Cc1cccc(C(=O)OCC(=O)c2c(N)n(CC(C)C)c(=O)n(C)c2=O)c1[N+](=O)[O-]` is lower in “hERG current change (%, negative = inhibition) at 10uM” value: 15.4% for the first, -29.1% for the second.

Compared with `CCCN(CCC)CCCNC(=O)C(NS(=O)(=O)c1ccc2c(c1)CCC(=O)N2)c1ccccc1` (stereo not shown), `CC(C)CC(C(=O)NC(=O)NCc1ccccc1)N1C(=O)c2ccccc2C1=O` (stereo not shown) is lower in “hERG current change (%, negative = inhibition) at 10uM” value: 20.5% for the first, 8.22% for the second.

First: CCn1ncc(S(=O)(=O)NCc2ccco2)c1C
Second: CCCn1ncc([C@@H]2C[C@H]3CN(Cc4cccc(Cl)c4)C(=O)[C@]34CCCN24)c1C
The “hERG current change (%, negative = inhibition) at 10uM” value of the first is higher: -0.626% for the first, -43.6% for the second.

First: O=C(Nc1ccc(S(=O)(=O)Nc2cnc3ccccc3n2)cc1)c1ccccc1Br
Second: Cc1ccc(C(=O)Nc2ccc(Cl)cc2C(=O)c2ccccc2)cc1
The “hERG current change (%, negative = inhibition) at 10uM” value of the first is lower: -10.5% for the first, 17.1% for the second.

Compared with `O=C(CCN1C(=O)/C(=C/c2cccs2)SC1=S)Nc1ccccc1O`, `O=c1c2ccccc2c(=O)n(-c2ccccc2)n1CCCCBr` is lower in “hERG current change (%, negative = inhibition) at 10uM” value: 13.7% for the first, -63.5% for the second.

Going from `CC(C)c1ccc(NC(=O)CNC(=O)Cn2cnc3ccccc3c2=O)cc1` to `CC(=O)n1c(=O)c2ccccc2c(=O)n1-c1ccccc1`, the “hERG current change (%, negative = inhibition) at 10uM” value rises from 3.21% to 3.89%.

First: Cc1ccc(N/C=C/C(=O)c2ccco2)c(O)c1
Second: COc1cc2c(cc1NC(=O)CSc1nc3ccc(C)cc3[nH]1)oc1ccccc12
The “hERG current change (%, negative = inhibition) at 10uM” value of the first is higher: 8.63% for the first, 7.65% for the second.

First: CC(=O)N1CCN(c2nnc(-c3ccccc3)c3ccccc23)CC1
Second: CC(=O)N1CCN(c2nnc(-c3ccc(C)cc3)c3ccccc23)CC1
The “hERG current change (%, negative = inhibition) at 10uM” value of the first is higher: 3.22% for the first, -38.6% for the second.

First: O=C(c1cccs1)N1CCN(c2ncccn2)CC1
Second: O=C(c1cccs1)N1CCN(c2nnc(-c3ccccc3)c3ccccc23)CC1
The “hERG current change (%, negative = inhibition) at 10uM” value of the first is higher: 0.299% for the first, -76.5% for the second.

Compared with `Cc1ccc(-c2nnc(N3CCN(C(=O)CN4C(=O)c5ccccc5C4=O)CC3)c3ccccc23)cc1`, `Cc1ccc(-c2nnc(N3CCN(C(=O)c4cccs4)CC3)c3ccccc23)cc1` is lower in “hERG current change (%, negative = inhibition) at 10uM” value: 6.37% for the first, -65.4% for the second.

Going from `O=C(CSc1ccccc1)N1CCN(S(=O)(=O)c2ccccc2F)CC1` to `Cc1ccc(C)c(S(=O)(=O)N2CCN(C(=O)Cn3c(C(F)(F)F)nc4ccccc43)CC2)c1`, the “hERG current change (%, negative = inhibition) at 10uM” value rises from -23.9% to -1.16%.

Compared with `Cc1c(N=Cc2cccnc2)c(=O)n(-c2ccccc2)n1C`, `Cc1ccccc1CN1C[C@@H]2C[C@@H](c3cn(C)nc3-c3ccccc3)N3CCC[C@@]23C1=O` is higher in “hERG current change (%, negative = inhibition) at 10uM” value: 2.93% for the first, 3.15% for the second.

First: CC(=O)Oc1ccc2c(=O)oc(-c3ccc([N+](=O)[O-])cc3)nc2c1
Second: COc1ccc(C(=O)Nc2nc3ccccc3s2)cc1
The “hERG current change (%, negative = inhibition) at 10uM” value of the first is lower: 1.56% for the first, 11.6% for the second.

Going from `O=c1c2ccccc2c(=O)n(Cc2ccccc2)n1Cc1ccccc1` to `Cn1cc([C@@H]2C[C@H]3CN(Cc4cccc(Cl)c4)C(=O)[C@]34CCCN24)c(-c2ccccc2)n1`, the “hERG current change (%, negative = inhibition) at 10uM” value falls from 16.8% to -63.3%.

Going from `O=C(CCCC(=O)OCC1CCCO1)OCC1CCCO1` (stereo not shown) to `Brc1ccc(OCCCCCN2CCOCC2)cc1.O=C(O)C(=O)O`, the “hERG current change (%, negative = inhibition) at 10uM” value falls from 8.27% to -63.8%.

Going from `CCOC(=O)c1cn(CC(=O)Nc2ccc(OC)cc2OC)nn1` to `COc1ccc2nc(NC(=O)Cc3ccc(OC)c(S(=O)(=O)N4CCOCC4)c3)sc2c1`, the “hERG current change (%, negative = inhibition) at 10uM” value falls from 9.07% to -22.1%.

Compared with `Cl.O=C(COc1ccc(Br)cc1)OCCN1CCCCC1`, `Brc1ccc(OCCCCN2CCCCC2)cc1` is lower in “hERG current change (%, negative = inhibition) at 10uM” value: 11.8% for the first, -53.6% for the second.

Compared with `Brc1ccc(OCCOCCN2CCOCC2)cc1`, `Brc1ccc(OCCCN2CCOCC2)cc1.O=C(O)C(=O)O` is lower in “hERG current change (%, negative = inhibition) at 10uM” value: -9% for the first, -28.1% for the second.

First: Cc1ccc(OCCCCN2CCCCC2)cc1
Second: CC1CCN(CCCCOc2ccc(Br)cc2)CC1
The “hERG current change (%, negative = inhibition) at 10uM” value of the first is higher: -12.1% for the first, -69.4% for the second.

Compared with `C#CCOCCOCCOCCNc1nc(N2CCN(C(=O)CCCCCCCCCCNC(=O)Cn3cc(C[C@@H](C)O)nn3)CC2)nc(N2CCN(C(=O)CCCCCCCCCCNC(=O)[C@H](CCCCN)n3cc(CCCC(=O)O)nn3)CC2)n1`, `COc1ccc(CC(=O)Nc2ccc(N3CCOCC3)cc2)cc1S(=O)(=O)N1CCOCC1` is higher in “hERG current change (%, negative = inhibition) at 10uM” value: -1.72% for the first, 0.936% for the second.

Compared with `C1CCc2c(nc3nnnn3c2N2CCOCC2)C1`, `CC(=O)c1sc2nc(-c3ccc(C)cc3)c3c(c2c1N)CCCC3` is higher in “hERG current change (%, negative = inhibition) at 10uM” value: -3.03% for the first, 2.68% for the second.

Compared with `COc1ccc(CC(=O)Nc2nc3ccccc3s2)cc1S(=O)(=O)N1CCOCC1`, `COc1ccc(CC(=O)Nc2nc3ccc(F)cc3s2)cc1S(=O)(=O)N1CCOCC1` is higher in “hERG current change (%, negative = inhibition) at 10uM” value: -65.9% for the first, -19.4% for the second.

Going from `COc1cccc(C(=O)Nc2nc3ccccc3s2)c1` to `COc1ccc(C(=O)Nc2nc3ccccc3s2)cc1OC`, the “hERG current change (%, negative = inhibition) at 10uM” value falls from 4.88% to -65.8%.

First: COc1ccc(CC(=O)Nc2ccc(F)c(Cl)c2)cc1S(=O)(=O)N1CCOCC1
Second: COc1cc(NC(=O)c2nccn2C)cc(C(=O)Nc2cccc(C(F)(F)F)c2)c1
The “hERG current change (%, negative = inhibition) at 10uM” value of the first is lower: -46.1% for the first, 5.31% for the second.

Compared with `CC(C)(C)C(=O)OCCn1c(=O)c2cc3c(=O)n(CCOC(=O)C(C)(C)C)c(=O)c3cc2c1=O`, `Cc1ccc(C(O)(C(=O)NNS(=O)(=O)c2ccc(C)cc2)c2ccc(C)cc2)cc1` is lower in “hERG current change (%, negative = inhibition) at 10uM” value: 25.5% for the first, -5.55% for the second.

First: CCCn1cc([C@@H]2C[C@H]3CN(Cc4cccc(Cl)c4)C(=O)[C@]34CCCN24)c(C)n1
Second: CCn1cc([C@@H]2C[C@H]3CN(Cc4cccc(Cl)c4)C(=O)[C@]34CCCN24)c(C)n1
The “hERG current change (%, negative = inhibition) at 10uM” value of the first is lower: -67.3% for the first, -41.7% for the second.

With `Cc1nn(C)cc1[C@@H]1C[C@H]2CN(Cc3cccc(Cl)c3)C(=O)[C@]23CCCN13` the “hERG current change (%, negative = inhibition) at 10uM” value was -36.8%.
